Test results from PubChem BioAssay (NCI).
About 83,000 compounds went through this panel and 20% of them were active in at least one assay; those are over-represented in the sample as a whole.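 For each line, cells grew in 96-well plates with the test compound present at a single concentration for 48 hours.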 Unmarked numbers belong to inactive results. Activity calls are given as the source filed them. How the source made its calls: active means growth percent below 10; inactive means the rest.

Tests used:
Test in all cases: NCI-60 one-dose screen, 48 h (100 = growth as untreated, 0 = no growth, -100 = all killed)
Details in all cases: 10 µM unless noted
[1] = test system: T-47D breast
[2] = test system: BT-549 breast
[3] = test system: MDA-MB-435 melanoma
[4] = test system: SW-620 colon
[5] = test system: MCF7 breast
[6] = test system: HCT-116 colon
[7] = test system: HCC-2998 colon
[8] = test system: KM12 colon

Cc1ccc(C(=O)COc2cccc(/C=C3\Oc4ccccc4C3=O)c2)cc1 showed a growth [1] of 50.3%, a growth [2] of 124% and a growth [3] of 90.2%. It also gave a growth [4] of 123%, a growth [5] of 116% and a growth [6] of 94.2%. For the same molecule, the growth [7] was 108% and the growth [8] was 100%.

With Cc1nc2c(c(N3CCCc4ccccc43)n1)CCC2 the growth [1] was 45.3%, the growth [2] was -12.1% (active) and the growth [3] was 1.15% (active). The growth [4] was 22.5%, the growth [5] was 14.6% and the growth [6] was -17% (active). The growth [7] was 18.3% and the growth [8] was 0.58% (active).

For NS(=O)(=O)c1cnccc1Sc1ccncc1S(N)(=O)=O, the growth [1] was 57%, the growth [2] was 96.4% and the growth [3] was 106%. The growth [4] was 113%, the growth [5] was 88.9% and the growth [6] was 106%. The growth [7] was 85.8% and the growth [8] was 108%.

In the case of COCCN(C(=O)c1ccc(F)cc1F)c1c(N)n(Cc2ccccc2)c(=O)[nH]c1=O, the growth [1] is reported as 103%, the growth [2] is reported as 135% and the growth [3] is reported as 105%. The growth [4] was 108%, the growth [5] was 108% and the growth [6] was 102%. The growth [7] was 106% and the growth [8] was 105%.

With COc1cc2ncn3c(=O)c4c5c(sc4nc3c2cc1OC)CCCC5 the growth [1] was 100%, the growth [2] was 99.9% and the growth [3] was 92.5%. It also gave a growth [4] of 90.1%, a growth [5] of 91.4% and a growth [6] of 95.5%. For the same molecule, the growth [7] was 102% and the growth [8] was 97.4%.

For Cc1c(C(=O)NC(Cc2ccccc2)C(O)C(=O)NCc2ccc(F)cc2)[nH]c2ccccc2c1=O (stereo unspecified), the growth [1] was 102%, the growth [2] was 108% and the growth [3] was 101%. For the same molecule, the growth [4] was 114%, the growth [5] was 104% and the growth [6] was 104%. It also gave a growth [7] of 118% and a growth [8] of 102%.

In the case of NC[C@H](O)c1ccc(O)c(O)c1, the growth [1] is reported as 110%, the growth [2] is reported as 88.7% and the growth [3] is reported as 109%. The growth [4] was 105%, the growth [5] was 110% and the growth [6] was 95.6%. It also gave a growth [7] of 102% and a growth [8] of 103%.

In the case of CNC(=O)NCC1OC(n2cnc3c(NC(=O)Nc4ccccc4)ncnc32)C(O[Si](C)(C)C(C)(C)C)C1CC(=O)N(C)OC (stereo unspecified), the growth [1] is reported as -34% (active), the growth [2] is reported as 25.5% and the growth [3] is reported as 7.75% (active). The growth [4] was 23.7%, the growth [5] was 3.29% (active) and the growth [6] was 16.8%. The growth [7] was -13.4% (active) and the growth [8] was 17.2%.

Work on Cc1ccc(NS(=O)(=O)c2ccc3c(c2)C2OCCC2C(c2ccc(C(=O)C(C)C)cc2)N3)cc1C (stereo unspecified) yielded a growth [1] of 24.3%, a growth [2] of 54.3% and a growth [3] of 36.3%. The growth [4] was 51.4%, the growth [5] was 17.6% and the growth [6] was 30.4%. The growth [7] was 62.2% and the growth [8] was 36.5%.

With COc1cccc(-c2nc3sccn3c2-c2ccnc(NCCNS(=O)(=O)c3ccc(C(F)(F)F)cc3)c2)c1 the growth [1] was 5.15% (active), the growth [2] was 10.4% and the growth [3] was 33.6%. For the same molecule, the growth [4] was 64.9%, the growth [5] was 19.5% and the growth [6] was 27.9%. The growth [7] was 70% and the growth [8] was 26.4%.

In the case of CCCc1cc2c(=O)c(C(=O)OC)c[nH]c2cc1N(CC)CC, the growth [1] is reported as 94.4%, the growth [2] is reported as 93.5% and the growth [3] is reported as 109%. It also gave a growth [4] of 114%, a growth [5] of 80.2% and a growth [6] of 96.3%. The growth [7] was 104% and the growth [8] was 105%.

For COc1cccc(C(=O)NCCCNc2cc(-c3cn(-c4ccccc4)nc3-c3cccc(OC)c3)ccn2)c1, the growth [1] was -4.96% (active), the growth [2] was 11% and the growth [3] was 40.2%. It also gave a growth [4] of 54.4%, a growth [5] of 37.5% and a growth [6] of 30.5%. The growth [7] was 61.2% and the growth [8] was 43.5%.

Molecule N#Cc1c(N)nc2c(C#N)c(NC(=O)c3ccccc3)nn2c1-c1ccccc1 has a growth [1] of 68.2%, a growth [2] of 97.6% and a growth [3] of 96.7%. It also gave a growth [4] of 103%, a growth [5] of 75.8% and a growth [6] of 92.7%. The growth [7] was 103% and the growth [8] was 95.7%.

Cc1cc(NCc2cc(Nc3ccnc4cc(Cl)ccc34)ccc2F)nc(N2CCN(c3ccccc3)CC2)n1 showed a growth [1] of 24.5%, a growth [2] of 70.1% and a growth [3] of 38.8%. The growth [4] was 46.1%, the growth [5] was 23.9% and the growth [6] was 1.74% (active). For the same molecule, the growth [7] was 28.2% and the growth [8] was 69.2%.

For C=CCSc1nc2ccccc2cc1/C=N/O, the growth [1] was 67.6%, the growth [2] was 85.6% and the growth [3] was 95.1%. For the same molecule, the growth [4] was 87%, the growth [5] was 78% and the growth [6] was 78.8%. For the same molecule, the growth [7] was 93.9% and the growth [8] was 89.5%.

With CCN(CC)c1nc(SCC(=O)Nc2nc3ccc(C)cc3s2)nc(-c2ccccc2)c1C#N the growth [1] was 75.8%, the growth [2] was 93.3% and the growth [3] was 98.5%. For the same molecule, the growth [4] was 97.9%, the growth [5] was 85.1% and the growth [6] was 83%. For the same molecule, the growth [7] was 110% and the growth [8] was 104%.

In the case of N#CC1=C(NC=O)Oc2c(ccc3ccccc23)C1c1ccccc1 (stereo unspecified), the growth [1] is reported as 25.2%, the growth [2] is reported as 25.9% and the growth [3] is reported as -33% (active). The growth [4] was 21.3%, the growth [5] was 17.5% and the growth [6] was 21.1%. It also gave a growth [7] of 63% and a growth [8] of 30.7%.

O=C1/C(=C/c2ccc(F)cc2)C=C(c2ccccc2)N1CCc1ccccc1 gave a growth [1] of 52.1%, a growth [2] of 79.3% and a growth [3] of 65.4%. It also gave a growth [4] of 70%, a growth [5] of 50.4% and a growth [6] of 29.4%. The growth [7] was 85% and the growth [8] was 62.2%.

O=C(COc1ccc(/C=C2\Oc3ccccc3C2=O)cc1)c1ccc(Cl)cc1 gave a growth [1] of 98.5%, a growth [2] of 121% and a growth [3] of 90.7%. It also gave a growth [4] of 115%, a growth [5] of 95.3% and a growth [6] of 88.5%. It also gave a growth [7] of 97.4% and a growth [8] of 98.5%.

CCN1CCN(c2nc(C)cc(NCc3cc(Nc4ccnc5cc(Cl)ccc45)ccc3F)n2)CC1 was tested, and the growth [1] was -24.3% (active), the growth [2] was 36.1% and the growth [3] was -88.4% (active). For the same molecule, the growth [4] was 11.5%, the growth [5] was 1.98% (active) and the growth [6] was 2.33% (active). For the same molecule, the growth [7] was -34.9% (active) and the growth [8] was 26.9%.

In the case of Cc1nn(-c2ccccc2)c2nc3c(c(-c4ccc(Cl)cc4)c12)CNC1(CCSCC1)N3, the growth [1] is reported as 84.3%, the growth [2] is reported as 109% and the growth [3] is reported as 99.8%. For the same molecule, the growth [4] was 92.8%, the growth [5] was 93% and the growth [6] was 90.7%. The growth [7] was 101% and the growth [8] was 98.3%.

For Cc1ccc(CCC(=O)Nc2ncc(Cc3cc(Cl)ccc3Cl)s2)o1, the growth [1] was 54.3%, the growth [2] was 3.48% (active) and the growth [3] was -36.8% (active). The growth [4] was 20.8%, the growth [5] was 13% and the growth [6] was 9.11% (active). For the same molecule, the growth [7] was 8.63% (active) and the growth [8] was 14.9%.

In the case of O=C(/C=C/c1ccc(Cl)nc1)c1ccc(Cl)cc1Cl, the growth [1] is reported as 91.6%, the growth [2] is reported as 110% and the growth [3] is reported as 89.9%. For the same molecule, the growth [4] was -33.2% (active), the growth [5] was 17.1% and the growth [6] was 36.7%. It also gave a growth [7] of 114% and a growth [8] of 76.5%.

For CCN(CC)Cc1cccc(C(=O)OC)c1, the growth [1] was 88.3%, the growth [2] was 93.1% and the growth [3] was 101%. For the same molecule, the growth [4] was 101%, the growth [5] was 90.9% and the growth [6] was 89.9%. For the same molecule, the growth [7] was 102% and the growth [8] was 102%.

Work on O=C(CSc1nnc(-c2ccc(NC(=O)c3cccnc3)cc2)o1)Nc1cccc(Br)c1 yielded a growth [1] of 56.5%, a growth [2] of 109% and a growth [3] of 94.3%. The growth [4] was 96.8%, the growth [5] was 90.3% and the growth [6] was 58.7%. The growth [7] was 106% and the growth [8] was 105%.

In the case of COc1cc(/C=C/C(=O)c2cccc(-n3cc(-c4ccccc4)[nH]c3=O)c2)ccc1O, the growth [1] is reported as 62.9%, the growth [2] is reported as 43.9% and the growth [3] is reported as 58.5%. The growth [4] was 4.95% (active), the growth [5] was 16.5% and the growth [6] was 13.5%. It also gave a growth [7] of 78.9% and a growth [8] of 15%.

With CCOc1ccccc1-n1c(CN2CCN(C(=O)COc3ccc(CNCCCCCCN4C5CCCC4CC(OC(=O)Nc4cc(C)ccc4OC)C5)cc3)CC2)nc2ccccc2c1=O (stereo unspecified) the growth [1] was -66.8% (active), the growth [2] was -90.8% (active) and the growth [3] was -97% (active). The growth [4] was -86.8% (active), the growth [5] was -78.3% (active) and the growth [6] was -91.5% (active). The growth [7] was -87.7% (active) and the growth [8] was -87.2% (active).

COCCc1ccc(OCC(O)CNC(C)C)cc1 (stereo unspecified) showed a growth [1] of 102%, a growth [2] of 94.2% and a growth [3] of 97.4%. For the same molecule, the growth [4] was 105%, the growth [5] was 101% and the growth [6] was 101%. It also gave a growth [7] of 102% and a growth [8] of 105%.

In the case of Cc1nc2ccccc2n1CC1NC(=O)NC1=O (stereo unspecified), the growth [1] is reported as 103%, the growth [2] is reported as 107% and the growth [3] is reported as 99.8%. It also gave a growth [4] of 97.6%, a growth [5] of 96.2% and a growth [6] of 106%. The growth [7] was 115% and the growth [8] was 102%.

In the case of O=C1OC(c2nc3ccccc3s2)=C/C1=C\c1ccc(O)cc1, the growth [1] is reported as 95.7%, the growth [2] is reported as 111% and the growth [3] is reported as 102%. The growth [4] was 94.4%, the growth [5] was 100% and the growth [6] was 99.8%. It also gave a growth [7] of 108% and a growth [8] of 95%.

With Cc1cccc(NC(=O)N/C(N)=N/c2nc(C)c(C)s2)c1 the growth [1] was 40.1%, the growth [2] was 70.3% and the growth [3] was -28.5% (active). The growth [4] was 25.7%, the growth [5] was 27% and the growth [6] was 33.5%. For the same molecule, the growth [7] was 63.7% and the growth [8] was 23.4%.

For COC(=O)[C@]12CC[C@@H](C)[C@H](C)[C@@H]1C1=CC[C@@H]3[C@@]4(C)C(C=O)=C[C@@](C)(COC(=O)c5ccco5)[C@@H]4C(=O)C[C@@]3(C)[C@]1(C)CC2, the growth [1] was 0.38% (active), the growth [2] was 12.9% and the growth [3] was -10.1% (active). For the same molecule, the growth [4] was 31.4%, the growth [5] was 20.4% and the growth [6] was 12.6%. The growth [7] was 38.9% and the growth [8] was 23.1%.
